# Sampled rows, rich in hits. Any-hit rate of the full collection: about 2.2%.
# HDAC3 inh: human HDAC3 inhibition; actives 0.15% (n = 320,000); AID 2718; inhibition, % at 8.3 µM; recombinant HDAC3, fluorogenic peptide/trypsin coupled, fluorescence; in the data active = inhibition above about 26%, passing the limit was not always enough; inconclusive = no clear call, values can overlap the other calls
# JMJD2C inh: human JMJD2C demethylase inhibition. GST-JMJD2C(1-420) H3K9me3 demethylation, DELFIA europium. actives 0.069% (n = 330,000). inhibition, % at 2.35 µM. Q9H3R0;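 active = more than half of a compound's replicate wells show inhibition beyond 50%, single wells judged on their own value; inconclusive = some, but no more than half, of replicates pass 50% inhibition; inactive = no replicate passes 50% inhibition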;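 note: signal counts dimethyl H3K9 product captured on neutravidin plate; 0% = median of DMSO wells and 100% = 0.3 times that DMSO median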
# Mot1-301 SUMO: blocks SUMOylation pathway, rescuing yeast Mot1-301 growth | actives 1% (n = 320,000) | growth rescue, % at 18.8 µM | S. cerevisiae Mot1-301 growth rescue, ATP luminescence, 38.5C; percent above DMSO median, 100 means doubled | AID 2716;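 active = every valid replicate shows activation above 250% relative to neutral control wells; inactive = the rest, any valid replicate at or below 250%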;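 note: OY570 slx delta 5 strain wells were the positive control but not used for scaling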
# PvdQ inh: blocks Pseudomonas aeruginosa PvdQ acylase activity | actives 0.063% (n = 340,000) | purified PvdQ acylase, fluorescence plate reader | inhibition, % at 10 µM | AID 488965; in the data active = inhibition above about 30%, passing the limit was not always enough; inconclusive = no clear call, values can overlap the other calls;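 note: 0% = vehicle neutral wells and 100% = reference inhibitor wells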
# pCIP destab: compounds decreasing mouse p/CIP protein stability; Q05BA5; F442A p/CIP-EGFP cells, EGFP fluorescence, 16 h; decrease of EGFP signal, % at 10 µM; actives 0.01% (n = 290,000);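 active = EGFP signal decrease of at least 30% at 10 µM or well 3 SD below plate mean, unless failing retest; inactive = the rest, including hits failing retest or dose response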
# PHOSPHO1 block: inhibitors of human PHOSPHO1 phosphatase | inhibition, % at 13.3 µM | recombinant PHOSPHO1, absorbance phosphatase assay | actives 1.1% (n = 290,000) | Q8TCT1 | AID 1565; in the data active = inhibition above about 60%
# Target sequence (Q8TCT1 whole entry, looked up): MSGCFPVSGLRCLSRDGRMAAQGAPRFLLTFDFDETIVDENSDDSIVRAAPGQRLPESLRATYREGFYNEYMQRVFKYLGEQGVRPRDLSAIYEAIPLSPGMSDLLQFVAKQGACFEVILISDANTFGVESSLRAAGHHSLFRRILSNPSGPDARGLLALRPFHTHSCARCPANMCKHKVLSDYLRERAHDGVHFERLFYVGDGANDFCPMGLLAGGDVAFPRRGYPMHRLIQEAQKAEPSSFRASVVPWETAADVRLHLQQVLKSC
# Yeast Mot1 SUMO: SUMO pathway inhibitors in yeast Mot1-301 growth; AID 493004; 2,300 tested, under 10 active; growth activity, percent, % at 42 µM; S. cerevisiae Mot1-301 galactose growth, ATP luminescence, 24 h; -100 = growth of slx-deleted rescue strain; shares compounds with Mot1-301 SUMO;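 active = Signal drops as the depositor expects, and the fitted half-maximal dose is no more than ten times the top valid tested dose; inconclusive = Poor fit, or a flat curve whose signal drops by 30% to 70%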;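 note: more negative values mean stronger growth rescue toward the control strain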
# Numbers without * were called inactive; ? = inconclusive; . = not tested or not shown; + = active, no number.
SMILES,HDAC3 inh,JMJD2C inh,Mot1-301 SUMO,PvdQ inh,pCIP destab,PHOSPHO1 block,Yeast Mot1 SUMO
COc1ccc(CNS(=O)(=O)c2ccc3c(c2)CCN3C(=O)C2CCC2)cc1,7.8,-3.5,412.1*,-11.1,8.9,47.7,0.3
Cn1c2ccccc2c(=O)c2c(=O)n(-c3ccccc3)c(-c3ccc(C(C)(C)C)cc3)nc21,-10.7,2.3,4.3,-4.7,-8.9,20.3,.
Cc1cc(C)c(S(=O)(=O)c2cccc(C)c2C)c(=O)[nH]1,1.1,-47.3,414.6*,4.9,-8.8,23.9,-0.4
Cn1c(=O)cc(SCC(=O)NCCC2=CCCCC2)c2cc(Cl)ccc21,-6.1,2.2,-14.5,-2.6,3.5,13.4,.
O=C(O)c1cccc(N/N=C/c2cc(Br)cc(Br)c2O)c1,-1.1,-4.9,124.2,8.8,14.1,-4.0,.
COc1ccc(N=C2SC(CC(=O)Nc3ccccc3)C(=O)N2Cc2ccccn2)cc1 (stereo not drawn),8.2,2.6,-16.1,-10.4,-4.9,23.6,.
COc1ccccc1C(=O)N1CCN(S(=O)(=O)Cc2ccccc2)CC1,-0.3,-1.7,-7.4,-16.0,0.0,0.6,.
Cc1ccc(NS(=O)(=O)c2ccc(OCC(=O)NCc3ccncc3)cc2)cc1,2.2,1.5,-17.3,-12.5,-1.9,-6.4,.
O=C(NCc1ccccn1)C1Nc2ccc(C(F)(F)F)cc2C2C=CCC12 (stereo not drawn),-0.4,-2.1,561.7*,-9.6,.,.,1.1
CC(=O)N/C(=C\c1ccccc1)C(=O)OCC(=O)c1ccccc1,-0.3,-3.2,678.6*,-10.6,.,.,-0.1
CCOC(=O)c1cc2c(ccn2C)n1Cc1ccc(Cl)cc1,8.0,-4.9,7.5,9.8,15.7,-17.4,.
COc1ccc(C(C)=O)cc1CN(c1ccccc1OC)S(=O)(=O)c1cccs1,2.6,9.2,369.9*,-12.4,-18.8,22.8,0.1
Nn1c(SCc2cc([N+](=O)[O-])cc3c2OCOC3)nnc1-c1ccccn1,2.3,-2.7,530.7*,-10.8,-3.9,-3.6,0.7
O=C(CCCc1nc(-c2ccc(Cl)cc2)no1)NC1CCCCC1,-1.5,5.2,861.5*,-16.7,-42.3,23.7,0.7
O=C(O)COc1ccc(=O)n(-c2ccccc2)n1,-4.7,7.2,+,-6.0,-1.3,13.9,0.3
Cc1cc(C)cc(C(=O)Oc2cc(C)[nH]c(=O)c2[N+](=O)[O-])c1,-2.1,-23.0,366.2*,-11.7,-2.5,38.5,-0.5
CN(C/C=C/c1ccccc1[N+](=O)[O-])Cc1ccccc1,-0.4,0.5,372.3*,-5.8,-14.2,23.5,0.4
O=C1c2nccnc2C(=O)N1c1ccc(C(F)(F)F)cc1,1.2,15.3,587.7*,-6.9,5.0,-26.7,-0.5
COC(=O)c1c(C)cc(O)c(C=O)c1O,-1.2,?,566.7*,8.0,.,.,-0.4
CCOC(=O)c1ccc(NC(=O)c2c(NC(=O)CCC(=O)O)sc3c2CCCCC3)cc1,4.7,0.4,630.8*,-7.9,-34.4,-5.9,-0.4
CSCCC(=O)N1CCC(CCC(=O)NC2CC2)CC1,0.8,-1.8,-10.7,-11.6,-12.7,57.6,.
COc1cc(CSc2nc(-c3ccccc3)cc(=O)[nH]2)cc(OC)c1,3.0,-4.9,-11.4,-11.2,-6.1,30.2,.
CCOC1(OCC)C(c2ccc(Cl)cc2)C(C#N)(C#N)C1(OCC)OCC (stereo not drawn),0.5,1.8,494.6*,-12.0,2.9,-12.8,-1.0
Cc1cc(C(=O)CSc2nnnn2C)c(C)n1-c1ccc2c(c1)OCCO2,0.9,-4.2,-24.9,-13.1,-29.3,42.6,.
COc1cc(/C=N/NC(=O)c2ccncc2)ccc1OC(=O)c1ccco1,3.3,-13.1,404.4*,-4.1,1.0,27.9,0.5
O=C(Cc1ccccc1F)NC1CCCN(Cc2ccc(Cl)cc2)C1 (stereo not drawn),2.9,-11.3,-7.5,-12.5,7.7,.,.
Cc1c(NC(=O)Nc2cc(Cl)ccc2Cl)c(=O)n(-c2ccccc2)n1C,3.9,-0.4,-13.1,-13.0,-15.0,-25.3,.
CC(Oc1ccc([N+](=O)[O-])cc1)C(=O)NCCCN1CCOCC1 (stereo not drawn),-0.1,.,505.3*,-0.4,-10.4,65.8*,-0.3
